These results are taken from ChEMBL document CHEMBL1961873, “Compounds: GSK PKIS; Assays: Nanosyn kinase panel” (2012).

Each structure is given as a SMILES string.

Assay [1] addresses RAF proto-oncogene serine/threonine-protein kinase (Homo sapiens) (UniProt P04049). The note with it: at 1 µM.
The target in assay [2] is T1, Interleukin-1 receptor-associated kinase 4 (Homo sapiens) (UniProt Q9NWZ3).
T1 sequence (whole entry): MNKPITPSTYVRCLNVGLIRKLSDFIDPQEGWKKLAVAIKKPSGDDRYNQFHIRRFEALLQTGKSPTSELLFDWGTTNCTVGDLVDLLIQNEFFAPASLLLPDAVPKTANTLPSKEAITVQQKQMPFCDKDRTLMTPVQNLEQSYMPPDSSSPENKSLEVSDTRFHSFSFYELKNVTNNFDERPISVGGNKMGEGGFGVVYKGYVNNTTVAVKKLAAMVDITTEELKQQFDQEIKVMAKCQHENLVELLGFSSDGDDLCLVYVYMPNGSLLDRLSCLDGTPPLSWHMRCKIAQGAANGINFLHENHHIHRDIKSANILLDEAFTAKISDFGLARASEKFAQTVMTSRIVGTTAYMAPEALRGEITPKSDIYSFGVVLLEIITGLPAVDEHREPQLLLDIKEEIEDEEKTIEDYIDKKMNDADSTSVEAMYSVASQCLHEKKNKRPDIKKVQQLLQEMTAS
As to conditions: at 0.1 µM.

The target of assay [3] is T1, Interleukin-1 receptor-associated kinase 4 (Homo sapiens). The note with it: at 1 µM.
Assay [4] concerns the target Leucine-rich repeat serine/threonine-protein kinase 2 (Homo sapiens) (UniProt Q5S007). The note with it: at 0.1 µM.
The target is the same in assay [5]. The note with it: at 1 µM.
For assay [6], the system named is Leucine-rich repeat serine/threonine-protein kinase 2 (Homo sapiens), Q5S007 [G2019S]. As to conditions: at 0.1 µM.
Sequence of Leucine-rich repeat serine/threonine-protein kinase 2 (Homo sapiens), Q5S007 [G2019S] (Q5S007 whole entry G2019S): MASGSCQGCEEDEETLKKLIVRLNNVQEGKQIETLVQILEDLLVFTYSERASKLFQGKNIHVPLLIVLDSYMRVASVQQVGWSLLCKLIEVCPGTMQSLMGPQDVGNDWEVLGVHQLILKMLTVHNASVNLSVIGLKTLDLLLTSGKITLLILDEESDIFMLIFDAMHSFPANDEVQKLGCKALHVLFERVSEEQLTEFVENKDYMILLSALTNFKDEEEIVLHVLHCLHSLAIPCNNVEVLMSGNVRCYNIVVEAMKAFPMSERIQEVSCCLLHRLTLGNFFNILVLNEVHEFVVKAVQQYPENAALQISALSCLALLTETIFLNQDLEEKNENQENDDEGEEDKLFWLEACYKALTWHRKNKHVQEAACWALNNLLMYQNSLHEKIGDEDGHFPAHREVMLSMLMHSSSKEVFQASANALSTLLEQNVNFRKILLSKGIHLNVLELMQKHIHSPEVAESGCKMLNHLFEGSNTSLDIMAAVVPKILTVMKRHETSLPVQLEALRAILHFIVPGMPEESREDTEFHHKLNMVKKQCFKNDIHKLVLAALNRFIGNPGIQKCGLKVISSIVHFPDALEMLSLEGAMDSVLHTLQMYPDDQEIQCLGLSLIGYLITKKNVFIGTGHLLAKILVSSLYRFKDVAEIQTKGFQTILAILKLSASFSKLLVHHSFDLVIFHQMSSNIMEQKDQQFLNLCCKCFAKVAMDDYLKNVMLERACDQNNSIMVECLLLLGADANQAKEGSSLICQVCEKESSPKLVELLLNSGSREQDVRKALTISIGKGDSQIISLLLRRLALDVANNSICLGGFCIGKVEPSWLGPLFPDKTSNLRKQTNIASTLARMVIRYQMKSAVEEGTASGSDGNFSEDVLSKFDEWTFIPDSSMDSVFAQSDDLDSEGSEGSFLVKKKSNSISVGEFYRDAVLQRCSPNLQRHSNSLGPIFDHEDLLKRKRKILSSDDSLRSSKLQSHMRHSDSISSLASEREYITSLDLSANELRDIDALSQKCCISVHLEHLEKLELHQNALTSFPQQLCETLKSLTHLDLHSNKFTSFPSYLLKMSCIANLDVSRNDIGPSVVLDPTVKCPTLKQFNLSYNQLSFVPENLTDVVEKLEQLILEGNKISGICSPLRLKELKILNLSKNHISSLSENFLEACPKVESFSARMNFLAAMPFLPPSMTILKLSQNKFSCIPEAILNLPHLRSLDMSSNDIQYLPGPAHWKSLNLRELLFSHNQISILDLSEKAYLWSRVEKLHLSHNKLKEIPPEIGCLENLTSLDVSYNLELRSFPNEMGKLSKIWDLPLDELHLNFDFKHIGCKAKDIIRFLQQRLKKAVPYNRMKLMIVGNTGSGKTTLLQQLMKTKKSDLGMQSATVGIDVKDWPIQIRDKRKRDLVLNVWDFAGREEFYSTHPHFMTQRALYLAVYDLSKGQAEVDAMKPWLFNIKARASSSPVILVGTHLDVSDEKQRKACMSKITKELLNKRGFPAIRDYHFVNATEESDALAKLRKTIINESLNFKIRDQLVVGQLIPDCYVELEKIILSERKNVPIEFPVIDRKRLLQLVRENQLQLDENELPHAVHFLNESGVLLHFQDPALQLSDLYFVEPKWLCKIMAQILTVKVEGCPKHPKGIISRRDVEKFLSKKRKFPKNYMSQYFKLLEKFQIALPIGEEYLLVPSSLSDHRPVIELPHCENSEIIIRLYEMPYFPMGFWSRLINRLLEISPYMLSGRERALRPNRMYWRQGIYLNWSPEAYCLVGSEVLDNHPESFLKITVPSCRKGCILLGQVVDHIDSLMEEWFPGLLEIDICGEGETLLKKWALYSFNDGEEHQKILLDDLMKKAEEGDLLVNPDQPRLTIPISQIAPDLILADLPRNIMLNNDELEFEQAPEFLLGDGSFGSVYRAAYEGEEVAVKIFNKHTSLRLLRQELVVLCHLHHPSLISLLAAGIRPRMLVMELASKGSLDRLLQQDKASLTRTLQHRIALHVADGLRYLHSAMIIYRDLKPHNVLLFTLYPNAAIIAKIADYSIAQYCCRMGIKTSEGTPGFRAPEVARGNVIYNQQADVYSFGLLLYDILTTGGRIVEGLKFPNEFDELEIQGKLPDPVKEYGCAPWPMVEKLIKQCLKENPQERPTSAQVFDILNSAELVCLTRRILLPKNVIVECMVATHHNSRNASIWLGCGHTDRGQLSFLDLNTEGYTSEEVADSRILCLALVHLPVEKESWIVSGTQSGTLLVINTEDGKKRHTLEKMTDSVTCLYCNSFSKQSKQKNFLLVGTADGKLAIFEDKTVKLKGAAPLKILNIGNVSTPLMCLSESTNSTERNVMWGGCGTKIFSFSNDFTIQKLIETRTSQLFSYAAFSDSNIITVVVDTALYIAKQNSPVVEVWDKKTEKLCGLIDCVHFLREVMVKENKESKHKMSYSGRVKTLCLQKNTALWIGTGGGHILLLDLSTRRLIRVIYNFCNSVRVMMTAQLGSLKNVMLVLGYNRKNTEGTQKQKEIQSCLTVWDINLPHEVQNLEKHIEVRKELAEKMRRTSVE
Assay [7] has the same test system. As to conditions: at 1 µM.

Sequence of RAF proto-oncogene serine/threonine-protein kinase (Homo sapiens) (P04049 whole entry): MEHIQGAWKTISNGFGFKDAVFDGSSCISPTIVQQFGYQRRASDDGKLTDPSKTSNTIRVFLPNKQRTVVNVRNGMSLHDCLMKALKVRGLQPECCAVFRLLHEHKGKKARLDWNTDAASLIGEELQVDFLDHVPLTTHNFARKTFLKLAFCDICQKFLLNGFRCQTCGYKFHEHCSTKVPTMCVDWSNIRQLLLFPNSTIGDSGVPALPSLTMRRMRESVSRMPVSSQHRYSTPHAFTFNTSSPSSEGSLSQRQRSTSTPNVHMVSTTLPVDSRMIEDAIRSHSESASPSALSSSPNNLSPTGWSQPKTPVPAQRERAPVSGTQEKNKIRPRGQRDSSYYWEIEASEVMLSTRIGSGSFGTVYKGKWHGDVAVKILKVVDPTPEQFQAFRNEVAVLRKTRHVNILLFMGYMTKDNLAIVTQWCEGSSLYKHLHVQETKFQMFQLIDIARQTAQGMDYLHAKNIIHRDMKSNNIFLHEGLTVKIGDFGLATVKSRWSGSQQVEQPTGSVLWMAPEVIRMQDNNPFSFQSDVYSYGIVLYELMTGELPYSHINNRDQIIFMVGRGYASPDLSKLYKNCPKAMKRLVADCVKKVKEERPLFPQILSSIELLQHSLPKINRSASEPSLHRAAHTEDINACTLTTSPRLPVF
Sequence of Leucine-rich repeat serine/threonine-protein kinase 2 (Homo sapiens) (Q5S007 whole entry): as the sequence (Q5S007 whole entry G2019S) above, with S2019G counted along it

In general, inhibition refers to the drop in the measured response relative to a control, in per cent. For the compound `COc1cc2ncnc(Nc3ccc(C)c(O)c3)c2cc1OC`, the inhibition in assay [1] is -1.36%; in assay [2], 4.09%; in assay [3], 2.62%; in assay [4] it was 1.75%; in assay [5], 8.77%; in assay [6], 4.67%. In addition, the inhibition in assay [7] turned out to be 18.3%.
As for `FC(F)(F)c1ccc(-c2nn3ncccc3c2-c2ccnc(Nc3ccc4c(c3)OCCO4)n2)cc1`, the inhibition in assay [1] was -0.8%; in assay [2], 5.37%; in assay [3], 1.44%; in assay [4], 4.63%; in assay [5], 8.46%; in assay [6], 6.21%. In addition, the inhibition in assay [7] worked out at 10.1%.
As for `NS(=O)(=O)c1ccc(NC=C2C(=O)Nc3ccc4ncsc4c32)cc1`, the inhibition is -1.97% in assay [1]; 0.1% in assay [2]; 4.43% in assay [3]; 23.9% in assay [4]; 78.8% in assay [5]; 48.8% in assay [6]. Besides, the inhibition in assay [7] was 59.7%.
Regarding `COc1ccc2ncnc(Nc3ccc(OCc4ccccc4)cc3)c2c1`, the inhibition is 3.13% in assay [2]; 0.86% in assay [3]; 1.61% in assay [4]; 4.95% in assay [5]; 2.19% in assay [6]; 13.1% in assay [7].
For the compound `Cc1cc(Cl)cc2c1NC(=O)C2=NNc1ccc(S(N)(=O)=O)cc1`, the inhibition was found to be 3.57% in assay [1]; 3.1% in assay [2]; 1.43% in assay [3]; 0.71% in assay [4]; 2.23% in assay [5]; 1.78% in assay [6]. Further, the inhibition in assay [7] came out at 4.5%.
`COC(=O)c1ccc2c(c1)C(=Cc1cc(Br)c(O)c(Br)c1)C(=O)N2`: the inhibition was 42% in assay [1]; 1.11% in assay [2]; 2.79% in assay [3]; 29.1% in assay [4]; 88.5% in assay [5]; 58.3% in assay [6]. Besides, in assay [7], the inhibition turned out to be 91.7%.
In the case of `O=S(=O)(CCOCc1ccc(-c2ccc3ncnc(Nc4ccc(OCc5cccc(F)c5)c(Cl)c4)c3c2)o1)c1ccccc1`, the inhibition in assay [1] was -1.29%; in assay [2], 0.22%; in assay [3], 0.93%; in assay [4], 4.19%; in assay [5], 9.06%; in assay [6], 6.55%. The inhibition in assay [7] stood at 10.3%.
With `CN(C)c1cc2c(Nc3ccc4c(cnn4Cc4ccccc4)c3)ncnc2cn1`, the inhibition in assay [1] turned out to be 7.17%; in assay [2] it was 3.11%; in assay [3] it was 1.57%; in assay [4] it was 3.31%; in assay [5] it was 9.07%; in assay [6], 3.44%. In assay [7], the inhibition was 8.03%.
Regarding `NS(=O)(=O)c1ccc(-c2cc3ccncc3cc2OCc2ccccc2)cc1`, the inhibition in assay [1] was 1.99%; in assay [2], -1.18%; in assay [3] it was 1.31%; in assay [4] it was 2.38%; in assay [5], 7.53%; in assay [6], 1.82%. For the same compound, the inhibition in assay [7] worked out at 8.17%.
`COc1ccc(-c2nn3ncccc3c2-c2ccnc(Nc3cccc(C(F)(F)F)c3)n2)cc1`: the inhibition is -0.7% in assay [1]; 2.1% in assay [2]; 1.92% in assay [3]; 2.5% in assay [4]; 2.68% in assay [5]; 2.73% in assay [6]. Also, the inhibition in assay [7] is -0.13%.
In the case of `CCn1c(-c2nonc2N)nc2ccc(F)cc21`, the inhibition came to 0.22% in assay [1]; 1.39% in assay [2]; 2.93% in assay [3]; 4.04% in assay [4]; 8.92% in assay [5]; 4.92% in assay [6]. The inhibition in assay [7] is 4.42%.
Consider `O=C(Nc1ccc(Oc2ccc3[nH]c(NC(=O)c4ccco4)nc3c2)cc1)Nc1cc(C(F)(F)F)ccc1F`, for which the inhibition in assay [1] is 39.9%; in assay [2], -2.35%; in assay [3], 0.94%; in assay [4], 15.7%; in assay [5] it was 15.8%; in assay [6] it was 9.87%. Further, the inhibition in assay [7] was 51.6%.
On to `c1ccc(Nc2ncc(-c3ccccc3)o2)cc1`, for which the inhibition was 0.56% in assay [1]; 2.02% in assay [2]; 2.65% in assay [3]; 1.16% in assay [4]; 4.27% in assay [5]; 3.18% in assay [6]. In addition, the inhibition in assay [7] was determined as 8.98%.
In the case of `ON=C1CCc2cc(-c3nc(C4CCNCC4)[nH]c3-c3ccncc3)ccc21`, the inhibition in assay [1] is 10.2%; in assay [2] it was 4%; in assay [3] it was -0.27%; in assay [4], 1.51%; in assay [5], 2.68%; in assay [6] it was 0.74%. For the same compound, the inhibition in assay [7] was 4.07%.
Consider `NS(=O)(=O)c1ccc(N/N=C2\C(=O)Nc3ccc(Cl)cc32)cc1`, for which the inhibition in assay [1] is -2.46%; in assay [2] it was 1.38%; in assay [3], 1.48%; in assay [4], 3.85%; in assay [5], 14.7%; in assay [6] it was 10.2%. Also, the inhibition in assay [7] was found to be 49.5%.
With `COc1cc(/C=N/Nc2ncnc3c2cnn3C(C)C)ccc1O`, the inhibition in assay [1] is 1.93%; in assay [2], 1.12%; in assay [3], 2.71%; in assay [4], 2.81%; in assay [5], 7.64%; in assay [6], 4.77%. For the same compound, the inhibition in assay [7] stood at 19.1%.
For `OCc1ccc(-c2nc(-c3ccccn3)c(-c3ccc4c(c3)OCO4)[nH]2)cc1`, the inhibition in assay [1] is -7.97%; in assay [2], -4.02%; in assay [3], 2.42%; in assay [4], 4.19%; in assay [5], 6.97%; in assay [6], 5.62%. For the same compound, the inhibition in assay [7] was 9.65%.
As for `COc1cccc(-n2ncc3c(N/N=C/c4ccc(C)cc4)ncnc32)c1`, the inhibition in assay [1] came to 0.4%; in assay [2], 2.16%; in assay [3], 4.05%; in assay [4] it was 10.2%; in assay [5] it was 18.8%; in assay [6], 11.3%. Moreover, the inhibition in assay [7] is 27.9%.
For `Nc1nccc(-c2c(-c3ccc(F)cc3)nn3cc(C(F)(F)F)ccc23)n1`, the inhibition is -7.59% in assay [1]; 0.57% in assay [2]; 0.46% in assay [3]; 6.4% in assay [4]; 7.9% in assay [5]; 6.54% in assay [6]. The inhibition in assay [7] was found to be 5.03%.
Take `CC(C)c1ccc2c(c1)NC(=O)/C2=N/Nc1ccc(S(N)(=O)=O)cc1`: the inhibition in assay [1] is -0.41%; in assay [2], 0.36%; in assay [3], 0.49%; in assay [4], -0.37%; in assay [5], 9.75%; in assay [6], 2.27%. Besides, the inhibition in assay [7] came to 11.5%.
Regarding `N#Cc1c(NC(=O)c2ccccc2F)sc2c1CCCC2`, the inhibition in assay [1] is -0.64%; in assay [2] it was -1.41%; in assay [3], -0.41%; in assay [4], 1.84%; in assay [5] it was 1.84%; in assay [6], 2.14%. For the same compound, the inhibition in assay [7] is 3.2%.
`Nc1nccc(-c2c(-c3ccc(F)cc3)ncn2CCCN2CCOCC2)n1`: the inhibition in assay [1] amounted to 2.86%; in assay [2], 3.35%; in assay [3], 2.13%; in assay [4] it was 1.92%; in assay [5], 1.82%; in assay [6], 2.45%. In assay [7], the inhibition worked out at 2.14%.
For the compound `CCS(=O)(=O)c1ccc(OC)c(Nc2nccc(N(C)c3ccc4c(C)n[nH]c4c3)n2)c1`, the inhibition is 3.08% in assay [1]; 1.47% in assay [2]; 1.99% in assay [3]; 5.36% in assay [4]; 22.5% in assay [5]; 8.48% in assay [6]. In addition, in assay [7], the inhibition amounted to 27.3%.
With `[O-][S+]1CCN(Cc2ccc(-c3ccc4ncnc(Nc5ccc(OCc6ccccc6)c(Cl)c5)c4c3)o2)CC1`, the inhibition in assay [1] was -0.7%; in assay [2], 0.32%; in assay [3] it was 0.82%; in assay [4] it was 1.07%; in assay [5], 2.89%; in assay [6], 4.21%. In addition, the inhibition in assay [7] was found to be 4.96%.
On to `COc1cc(Nc2nccc(-c3cnn4ncccc34)n2)cc(OC)c1`, for which the inhibition in assay [1] was determined as 10.1%; in assay [2], 5.71%; in assay [3] it was 18.6%; in assay [4], 18.7%; in assay [5], 24.4%; in assay [6], 22.1%. Further, in assay [7], the inhibition is 62.9%.
Take `Cc1ccc(C(=O)NC2CC2)cc1-c1ccc2[nH]ncc2c1`: the inhibition in assay [1] was -2.56%; in assay [2], -1.84%; in assay [3], -0.57%; in assay [4] it was -0.67%; in assay [5], 2.87%; in assay [6], 1.11%. For the same compound, the inhibition in assay [7] turned out to be 4.33%.
On to `Cc1ccc2c(c1)/C(=N/Nc1ccc(S(N)(=O)=O)cc1)C(=O)N2`, for which the inhibition was 2.09% in assay [2]; -0.03% in assay [3]; 6.44% in assay [4]; 13.1% in assay [5]; 9.36% in assay [6]; 46.2% in assay [7].
On to `CCOc1nccc2c1nc(-c1nonc1N)n2CC`, for which the inhibition was 1.42% in assay [1]; -2.37% in assay [2]; 1.89% in assay [3]; 3.98% in assay [4]; 8.96% in assay [5]; 5.55% in assay [6]. For the same compound, the inhibition in assay [7] is 11.8%.
On to `NS(=O)(=O)c1cccc(-c2cc3ccncc3cc2OCc2ccccc2)c1`, for which the inhibition was determined as 0.71% in assay [1]; 1.17% in assay [2]; 2.26% in assay [3]; 4.42% in assay [4]; 8.85% in assay [5]; 4.16% in assay [6]. Further, in assay [7], the inhibition is 8.74%.
As for `Cc1ccc2c(-c3ccnc(Nc4cccc(C(F)(F)F)c4)n3)c(-c3ccccc3)nn2n1`, the inhibition in assay [1] was 3.34%; in assay [2], 2.03%; in assay [3], 2.78%; in assay [4], 1.87%; in assay [5], 7.47%; in assay [6], 2.59%. Also, the inhibition in assay [7] is 4.94%.
For `Cc1ccc(O)cc1Nc1ccnc2ccc(S(C)(=O)=O)cc12`, the inhibition stood at 9.12% in assay [1]; 4.59% in assay [2]; 3.6% in assay [3]; 4.8% in assay [4]; 18.7% in assay [5]; 12.5% in assay [6]. Also, the inhibition in assay [7] came out at 48%.
As to `Cc1ccc2c(-c3ccnc(Nc4ccc5c(c4)OCCO5)n3)c(-c3ccc(C(F)(F)F)cc3)nn2n1`, the inhibition is 1.48% in assay [1]; -0.63% in assay [2]; -0.5% in assay [3]; 2.01% in assay [4]; 2.22% in assay [5]; 2.87% in assay [6]. In addition, in assay [7], the inhibition was 3.58%.
For the compound `CN(C)C(=O)O[C@@H]1CN[C@@H](C#Cc2cc3ncnc(Nc4ccc(OCc5cccc(F)c5)c(Cl)c4)c3s2)C1`, the inhibition stood at 2.83% in assay [2]; 0.5% in assay [3]; 0.07% in assay [4]; 0.34% in assay [5]; 1.22% in assay [6]; 4.14% in assay [7].
For `COC(=O)c1cncc(/C=C/c2c(C)cc(O)cc2C)c1`, the inhibition was -7.11% in assay [1]; -4.61% in assay [2]; 1.8% in assay [3]; 1.53% in assay [4]; 6.87% in assay [5]; 2.83% in assay [6]. In addition, the inhibition in assay [7] was determined as 9.71%.
